Among the data in PubChem BioAssay (NCATS) are Potency and outcome values, retold here.

A short description of test [1]: P-glycoprotein substrates identified in KB-8-5-11 adenocarcinoma cell line, qHTS therapeutic library screen (AID 1346987). Further: nearly all actives have a fitted effect of over 65% in size. The gist of the method:
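Human cervical adenocarcinoma KB-8-5-11 cells, selected in colchicine to over-express P-gp and assayed without it, were exposed for 72 h to titrated compounds. An ATP-based luminescent viability signal gave AC50.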
(qHTS replaces the single test concentration by a dilution series.)

Test [2] is described as follows: Natriuretic polypeptide receptor (hNpr1) antagonism - Pilot counterscreen GloSensor control cell line (AID 1347045; calls by dose curve; further: series mostly up to about 38 µM). The procedure, abridged: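 The SNP-driven cGMP luminescence signal (50 uM, 20 min, room temperature) was measured in GloSensor HEK293 control cells. Compounds were tested as a LOPAC titration series and preincubated for 30-50 min.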
For orientation: Counterscreens check selectivity or assay interference.

The target in test [3] is Atrial natriuretic peptide receptor 1 (Homo sapiens) (UniProt P16066). Put plainly: Natriuretic polypeptide receptor (hNpr1) antagonism - Pilot screen (AID 1347049; calls by dose curve;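 further: HEK293 cells with hNpr1 and GloSensor cGMP luciferase stimulated by 0.1 nM hNppA; agonist-evoked cGMP luminescence read 20 min after hNppA addition; series mostly up to about 58 µM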). The procedure, abridged:
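Cells expressing receptor plus cGMP biosensor are seeded and incubated overnight at 37C, then loaded with GloSensor reagent (2% final) at room temperature for 2 h. Library compounds go on for 30 min. A pre-read precedes agonist (hNppA, 0.1 nM final) and a 20-min readout.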

In test [4] the target is Atrial natriuretic peptide receptor 2 (Homo sapiens) (UniProt P20594). The test is described as follows: Natriuretic polypeptide receptor (hNpr2) antagonism - Pilot subtype selectivity assay (AID 1347050; calls by dose curve). The procedure, abridged:
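Read-out: GloSensor luminescence (CCD imager), baseline vs post-stimulation. HEK293 cells expressing hNpr2; compounds pre-incubated 30-50 min at ambient temperature; hNppC 1 nM final, 20 min.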

Test [5] can be described thus: NS1 protein of Zika virus - qHTS assay to identify small molecule inhibitors in human HEK 293 cells (AID 1347053). Further: series mostly up to about 46 µM; nearly all actives have a fitted effect of over 55% in size. The gist of the method:
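Read-out is a two-antibody TR-FRET for ZIKV NS1, normalized between uninfected cells and infected cells. Compound added 1 h before MR766 infection at MOI 0.5; human HEK 293 cells incubated 24 h, 37 C.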

In test [6] the target is T1, Tyrosine-protein phosphatase non-receptor type substrate 1 (Homo sapiens) + Leukocyte surface antigen CD47 (Homo sapiens) (UniProt P78324+Q08722). The test is described as follows: CD47-SIRPalpha protein protein interaction - HTRF assay qHTS validation (AID 1347058; active means well fitted curve in the direction sought with a large enough effect in the signal ratio, not every such curve was filed as active; the % refers to the signal ratio; further: series mostly up to about 38 µM). The procedure, abridged: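 Soluble extracellular domains (6His-CD47, Avi-tag-biotinylated SIRPalpha) in PBS pH 7.4 with 0.05% IGEPAL CA-630. Compounds were preincubated 30 min at RT with CD47 and anti-His-Eu, then SIRPalpha and SAV-XL665 were added. TR-FRET 665/615 ratio.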
T1 sequence (P78324 whole entry, looked up, the tested form may be a part): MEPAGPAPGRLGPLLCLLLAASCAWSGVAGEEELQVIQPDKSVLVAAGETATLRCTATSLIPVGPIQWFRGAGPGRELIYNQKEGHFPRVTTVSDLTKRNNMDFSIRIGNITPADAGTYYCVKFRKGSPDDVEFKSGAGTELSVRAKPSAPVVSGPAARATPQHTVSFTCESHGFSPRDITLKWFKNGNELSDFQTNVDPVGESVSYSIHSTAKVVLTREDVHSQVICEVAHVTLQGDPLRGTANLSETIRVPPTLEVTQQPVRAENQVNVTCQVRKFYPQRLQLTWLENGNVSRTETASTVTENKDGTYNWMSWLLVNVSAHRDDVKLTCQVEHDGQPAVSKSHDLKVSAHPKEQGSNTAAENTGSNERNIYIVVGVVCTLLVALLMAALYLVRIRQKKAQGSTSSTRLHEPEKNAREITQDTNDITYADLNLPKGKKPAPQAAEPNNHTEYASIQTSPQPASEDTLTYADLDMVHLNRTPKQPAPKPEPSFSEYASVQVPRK
T1 sequence (Q08722 whole entry, looked up, the tested form may be a part): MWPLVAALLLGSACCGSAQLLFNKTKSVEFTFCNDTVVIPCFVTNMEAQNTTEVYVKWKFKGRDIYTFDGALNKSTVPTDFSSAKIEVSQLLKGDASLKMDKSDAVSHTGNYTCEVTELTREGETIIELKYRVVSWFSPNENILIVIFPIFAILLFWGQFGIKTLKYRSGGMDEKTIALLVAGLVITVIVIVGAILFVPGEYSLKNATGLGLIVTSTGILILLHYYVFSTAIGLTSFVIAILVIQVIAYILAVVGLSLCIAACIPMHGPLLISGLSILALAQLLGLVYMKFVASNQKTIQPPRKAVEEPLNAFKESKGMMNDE
On the technique in general: Time-resolved FRET reads energy transfer from a long-lived donor to a nearby acceptor.

Test [7] concerns the target T1, Tyrosine-protein phosphatase non-receptor type substrate 1 (Homo sapiens) + Leukocyte surface antigen CD47 (Homo sapiens). The test is described as follows: CD47-SIRPalpha protein protein interaction - Alpha assay qHTS validation (AID 1347059).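 Further: bead proximity luminescence from CD47 binding SIRPalpha after compound preincubation with SIRPalpha.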 The gist of the method:
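In PBS (pH 7.4) with 0.05% IGEPAL CA-630, compound is preincubated with biotin-Avi-SIRPalpha ectodomain before His-CD47 ectodomain and affinity beads are added. Light-protected room-temperature incubations; AlphaScreen readout.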

In test [8] the target is Parathyroid hormone/parathyroid hormone-related peptide receptor (Homo sapiens) (UniProt Q03431). Put plainly: qHTS for PTHR1 Agonists: Optimization Screen against the NCGC LOPAC library (AID 1347079).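 Further: GloSensor cAMP luminescence in HEK-293 GP2 cells expressing human PTHR1 with IBMX.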 The gist of the method:
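Signal increase flags agonism. GP2 cells, derived from HEK-293, express human PTHR1 and a GloSensor cAMP construct.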

A short description of test [9]: qHTS for Inhibitors of the Functional Ribonucleoprotein Complex (vRNP) of Lassa (LASV) Arenavirus: LASV Primary Screen - GLuc reporter signal (AID 1347082; calls by dose curve; tested in HEK293 reporter line; further: nearly all actives have a fitted effect of over 60% in size; further: potency means the concentration at half of the fitted maximal effect).
Test [10] in a line: P-glycoprotein substrates identified in KB-3-1 adenocarcinoma cell line, qHTS therapeutic library screen (AID 1346986). Further: nearly all actives have a fitted effect of over 60% in size.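 Further: potency means the concentration at half of the fitted maximal effect; potency is for cytotoxicity meaning loss of cell viability.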 How it is done:
The ATP-binding cassette transporters P-glycoprotein (P-gp) is known to limit brain penetration of many chemotherapy drugs. […] We used the CellTiter-Glo viability assay to test library compounds against the parental KB-3-1 human cervical adenocarcinoma cell line and the colchicine-selected sub-line KB-8-5-11 that over-expresses P-gp. KB-8-5-11 cells were also tested in the presence of a P-gp inhibitor (tariquidar) to assess reversability of transporter-mediated resistance. Of the tested compounds, a total of 90 P-gp substrates were identified including 55 newly identified P-gp substrates. Substrates were confirmed using an orthogonal killing assay against HEK-293 cells transfected with P-gp. As exemplars, we confirmed that AT7159 (cyclin-dependent kinase inhibitor); AT9283, (Janus kinase 2/3 inhibitor); ispinesib (kinesin spindle protein inhibitor); gedatolisib (PKI-587, phosphoinositide 3-kinase/mammalian target of rampamycin inhibitor); GSK-690693 (AKT inhibitor); and KW-2478 (heat shock protein 90 inhibitor) were substrates , and direct ATPase stimulation was assessed. ABCG2 was also found to confer high levels of resistance to AT9283, GSK-690693 and gedatolisib, while ispinesib, AT7519 and KW-2478 were weaker substrates.
The HeLa derivative cell line, KB-3-1, and its colchicine-selected, P-gp-overexpressing subline, KB-8-5-11 were maintained in DMEM with 10% FCS and Pen/Strep with glutamine at 37 degree C in 5% CO2. For KB-8-5-11 cells, colchicine was added to the medium at a concentration of 100 ng/mL. HEK-293 cells transfected with empty vector (pcDNA) or vector containing human ABCB1 (MDR-19) or ABCG2 (R-5) have been described previously (Robey, Lin, Qiu, Chan & Bates, 2011) and were maintained in EMEM supplemented with 10% FCS, Pen/Strep and glutamine with 2 mg/ml G418 to select for the expression of the transporter. Cultures were confirmed to be free of mycoplasma infection using the MycoAlert Mycoplasma Detection Kit (Lonza, Walkersville, MD). For the screen, assay medium was identical to culture medium except for KB-8-5-11 where colchicine was excluded from the medium.
All cell lines were plated into 1536-well plates at 500 cells/well in 5 uL media. Compounds were then pinned in dose-response using a 1536-head pin tool (Kalypsis, San Diego, CA) and plates were incubated at 37 degree C in 5% CO2 for an additional 72 h. CellTiter-Glo reagent (Promega) was dispensed into the wells, incubated for 5 min and luminescence was read on a ViewLux instrument (Perkin-Elmer). Cytotoxic compounds were defined as those that yielded a curve class of -1.1, -1.2, -2.1, -2.2, -2.3, or -2.4, a maximum response of >50% and an AC50 of < 10 uM. Cherry-picked hits from screening analysis were tested with both the KB pair of cell lines, and the pcDNA (empty vector control) and MDR-19 (P-gp overexpressing) pair were tested, in the absence and presence of tariquidar.

Records with an inconclusive call do not appear. The source made the active and inactive calls. Unless noted, the call rests on the fitted dose curve; in most records, active means well fitted curve in the direction sought with a large enough effect; inconclusive means small, poorly fitted or top-dose-only effect, or another doubt; inactive means no such curve, though single readings can be large; an effect the other way counts as inactive or inconclusive.

Sequence of Parathyroid hormone/parathyroid hormone-related peptide receptor (Homo sapiens) (Q03431 whole entry, looked up): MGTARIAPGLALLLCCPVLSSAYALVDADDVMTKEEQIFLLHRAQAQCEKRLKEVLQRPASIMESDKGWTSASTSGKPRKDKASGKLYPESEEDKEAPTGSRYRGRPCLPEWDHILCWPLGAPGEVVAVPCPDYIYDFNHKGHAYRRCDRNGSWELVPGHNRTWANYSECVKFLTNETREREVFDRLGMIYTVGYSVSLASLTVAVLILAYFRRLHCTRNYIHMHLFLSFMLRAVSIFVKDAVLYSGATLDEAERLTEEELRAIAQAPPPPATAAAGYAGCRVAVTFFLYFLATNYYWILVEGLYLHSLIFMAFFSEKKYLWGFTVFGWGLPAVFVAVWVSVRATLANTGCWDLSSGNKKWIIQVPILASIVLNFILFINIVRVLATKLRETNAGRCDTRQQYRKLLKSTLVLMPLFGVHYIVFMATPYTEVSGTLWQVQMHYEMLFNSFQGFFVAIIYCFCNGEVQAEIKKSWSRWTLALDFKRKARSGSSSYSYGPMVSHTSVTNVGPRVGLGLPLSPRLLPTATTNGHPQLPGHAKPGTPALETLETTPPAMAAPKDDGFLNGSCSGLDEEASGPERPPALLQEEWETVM
Sequence of Atrial natriuretic peptide receptor 2 (Homo sapiens) (P20594 whole entry, looked up): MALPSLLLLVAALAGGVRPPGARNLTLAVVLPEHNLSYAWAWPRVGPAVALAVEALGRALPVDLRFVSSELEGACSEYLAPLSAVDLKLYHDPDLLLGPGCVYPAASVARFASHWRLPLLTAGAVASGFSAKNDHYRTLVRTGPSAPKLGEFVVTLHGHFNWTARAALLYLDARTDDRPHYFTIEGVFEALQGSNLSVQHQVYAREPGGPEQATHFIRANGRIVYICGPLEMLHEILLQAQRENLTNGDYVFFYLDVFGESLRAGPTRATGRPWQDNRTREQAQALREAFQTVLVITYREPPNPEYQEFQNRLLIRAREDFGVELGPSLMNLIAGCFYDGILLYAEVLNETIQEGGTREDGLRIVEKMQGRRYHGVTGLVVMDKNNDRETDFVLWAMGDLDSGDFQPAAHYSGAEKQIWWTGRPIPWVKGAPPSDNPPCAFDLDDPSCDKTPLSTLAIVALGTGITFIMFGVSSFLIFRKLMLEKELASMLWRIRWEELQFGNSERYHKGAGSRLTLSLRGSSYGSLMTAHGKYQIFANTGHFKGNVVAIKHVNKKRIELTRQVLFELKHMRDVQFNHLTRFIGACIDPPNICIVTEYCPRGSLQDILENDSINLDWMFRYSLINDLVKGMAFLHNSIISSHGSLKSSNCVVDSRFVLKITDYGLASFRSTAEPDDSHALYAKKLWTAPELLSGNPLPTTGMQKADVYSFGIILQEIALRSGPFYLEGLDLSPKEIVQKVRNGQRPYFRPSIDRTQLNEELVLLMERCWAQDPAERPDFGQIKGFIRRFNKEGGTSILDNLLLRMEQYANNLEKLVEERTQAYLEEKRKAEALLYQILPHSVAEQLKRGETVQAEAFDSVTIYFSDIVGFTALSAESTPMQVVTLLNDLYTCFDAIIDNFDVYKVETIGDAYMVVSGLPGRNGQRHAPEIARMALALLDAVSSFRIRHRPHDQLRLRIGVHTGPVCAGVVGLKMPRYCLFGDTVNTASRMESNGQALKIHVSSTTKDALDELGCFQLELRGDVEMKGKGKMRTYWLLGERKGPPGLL
Sequence of Atrial natriuretic peptide receptor 1 (Homo sapiens) (P16066 whole entry, looked up): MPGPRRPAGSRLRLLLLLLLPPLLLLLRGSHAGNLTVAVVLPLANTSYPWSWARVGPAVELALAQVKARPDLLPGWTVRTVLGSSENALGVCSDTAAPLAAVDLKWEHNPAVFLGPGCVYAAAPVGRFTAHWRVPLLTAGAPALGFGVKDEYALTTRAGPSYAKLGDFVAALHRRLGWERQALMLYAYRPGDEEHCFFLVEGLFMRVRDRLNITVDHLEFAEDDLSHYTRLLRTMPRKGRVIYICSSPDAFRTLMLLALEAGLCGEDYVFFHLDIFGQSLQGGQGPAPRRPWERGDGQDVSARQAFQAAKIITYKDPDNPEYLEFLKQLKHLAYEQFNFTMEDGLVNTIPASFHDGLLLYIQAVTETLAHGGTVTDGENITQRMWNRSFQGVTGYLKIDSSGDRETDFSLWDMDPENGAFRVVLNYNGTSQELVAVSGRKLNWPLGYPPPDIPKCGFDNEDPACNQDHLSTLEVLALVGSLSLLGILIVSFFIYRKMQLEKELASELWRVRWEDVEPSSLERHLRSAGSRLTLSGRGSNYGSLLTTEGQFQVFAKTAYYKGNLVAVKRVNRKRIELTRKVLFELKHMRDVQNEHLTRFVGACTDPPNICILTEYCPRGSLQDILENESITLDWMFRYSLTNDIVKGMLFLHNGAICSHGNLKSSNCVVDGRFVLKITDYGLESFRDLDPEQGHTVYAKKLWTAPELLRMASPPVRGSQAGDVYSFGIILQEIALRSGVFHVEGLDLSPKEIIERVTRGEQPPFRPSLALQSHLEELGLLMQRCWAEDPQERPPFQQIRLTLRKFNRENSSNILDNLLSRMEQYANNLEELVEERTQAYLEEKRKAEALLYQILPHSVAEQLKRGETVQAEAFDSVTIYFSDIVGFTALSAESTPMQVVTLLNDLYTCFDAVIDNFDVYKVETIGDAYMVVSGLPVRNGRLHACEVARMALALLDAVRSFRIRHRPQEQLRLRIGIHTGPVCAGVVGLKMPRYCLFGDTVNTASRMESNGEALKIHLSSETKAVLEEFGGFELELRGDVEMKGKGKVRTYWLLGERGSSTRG

Turning to `c1ccc(C2CC2)c(OCC2=NCCN2)c1`, the Potency entry in [1], in test [2], in [3], in test [4], in test [5] and in [9] was “inactive” throughout. The outcome in [6], in test [7] and in [8] was inactive.

In the case of `c1ccc2c(c1)OCC(C1=NCCN1)O2` (stereo not given), the Potency result in [1] and in [4] was “inactive” each time. Further, the result in [6], in [7] and in test [8] was inactive. For the same compound, the Potency in test [9] was 14.1 µM (active).

In the case of `NN=C(N)N`, the Potency result in test [1], in [2], in test [3], in [4], in test [5] and in [9] was “inactive” each time. The result in test [6], in test [7] and in [8] was inactive.

For the compound `COc1ccc2c(c1OC)CN1CCc3cc4c(cc3C1C2)OCO4` (stereo not given), the Potency in test [10] is 9.2 µM (active). Besides, the Potency result in [1], in test [5] and in [9] was “inactive” in each case.

`CCCC(C)(COC(N)=O)COC(=O)NC(C)C` (stereo not given): the Potency result in test [10], in test [1], in test [2], in test [3], in test [4] and in test [5] was “inactive” in each case. Also, in test [9], the Potency result is “inactive”. Moreover, in test [8], the compound was classed as inactive.

As for `COc1ccc(C(CN(C)C)C2(O)CCCCC2)cc1` (stereo not given), the Potency entry in test [1], in [3], in [5] and in [9] was “inactive” each time. The result in test [8] was inactive.

Take `Cc1cccc(C)c1NC1=NCCCS1`: the Potency entry in test [1], in test [2], in test [4], in test [5] and in test [9] was “inactive” throughout. For the same compound, the result in test [6], in test [7] and in test [8] was inactive.

As for `O=C(O)C(=O)c1cn(Cc2ccccc2)c2ccc(-c3ccc(OC(F)(F)F)cc3)cc12`, the Potency result in [10], in [1] and in test [9] was “inactive” each time.

`COc1ccccc1N1CCNCC1`: the Potency result in test [1], in test [2], in test [3], in test [4], in test [5] and in test [9] was “inactive” each time. Further, the result in test [6], in test [7] and in test [8] was inactive.

`O=C1CC[C@@]2(O)[C@H]3Cc4ccc(O)c5c4[C@@]2(CCN3CC2CC2)[C@H]1O5`: the Potency result in [10], in test [1], in test [5] and in test [9] was “inactive” in each case.

For the compound `CC(=O)[C@H]1CC[C@H]2[C@@H]3CC[C@H]4C[C@](C)(O)CC[C@]4(C)[C@H]3CC[C@]12C`, the Potency entry in test [1], in test [2], in test [4], in [5] and in test [9] was “inactive” in each case. Besides, the outcome in test [6], in test [7] and in [8] was inactive.

Take `CC(C)=CCOc1c2occc2cc2ccc(=O)oc12`: the Potency result in [1], in test [2], in [3], in test [4], in [5] and in test [9] was “inactive” each time. In addition, the result in test [7] and in [8] was inactive.

With `NCC(CC(=O)O)c1ccc(Cl)cc1` (stereo not given), the Potency entry in test [1], in test [2], in [3], in test [4], in test [5] and in test [9] was “inactive” in each case. Moreover, the result in test [6], in test [7] and in [8] was inactive.
